Measured values taken from paper PMC4336329 (PLoS ONE, 2015).
Out of some 310,000 compounds screened, about 2,200 (0.71%) showed an effect of 50% or more. The effect is printed as a negative number. The list comes from a sample in which strong results are over-represented; it also holds similar structures and randomly drawn compounds.

biological target: human ether-à-go-go-related gene (hERG) potassium channel (human, UniProt Q12809); experiment: primary screen, population patch clamp on CHO cells stably expressing hERG; higher = less effect of the substance
Sequence (Q12809 whole entry, looked up): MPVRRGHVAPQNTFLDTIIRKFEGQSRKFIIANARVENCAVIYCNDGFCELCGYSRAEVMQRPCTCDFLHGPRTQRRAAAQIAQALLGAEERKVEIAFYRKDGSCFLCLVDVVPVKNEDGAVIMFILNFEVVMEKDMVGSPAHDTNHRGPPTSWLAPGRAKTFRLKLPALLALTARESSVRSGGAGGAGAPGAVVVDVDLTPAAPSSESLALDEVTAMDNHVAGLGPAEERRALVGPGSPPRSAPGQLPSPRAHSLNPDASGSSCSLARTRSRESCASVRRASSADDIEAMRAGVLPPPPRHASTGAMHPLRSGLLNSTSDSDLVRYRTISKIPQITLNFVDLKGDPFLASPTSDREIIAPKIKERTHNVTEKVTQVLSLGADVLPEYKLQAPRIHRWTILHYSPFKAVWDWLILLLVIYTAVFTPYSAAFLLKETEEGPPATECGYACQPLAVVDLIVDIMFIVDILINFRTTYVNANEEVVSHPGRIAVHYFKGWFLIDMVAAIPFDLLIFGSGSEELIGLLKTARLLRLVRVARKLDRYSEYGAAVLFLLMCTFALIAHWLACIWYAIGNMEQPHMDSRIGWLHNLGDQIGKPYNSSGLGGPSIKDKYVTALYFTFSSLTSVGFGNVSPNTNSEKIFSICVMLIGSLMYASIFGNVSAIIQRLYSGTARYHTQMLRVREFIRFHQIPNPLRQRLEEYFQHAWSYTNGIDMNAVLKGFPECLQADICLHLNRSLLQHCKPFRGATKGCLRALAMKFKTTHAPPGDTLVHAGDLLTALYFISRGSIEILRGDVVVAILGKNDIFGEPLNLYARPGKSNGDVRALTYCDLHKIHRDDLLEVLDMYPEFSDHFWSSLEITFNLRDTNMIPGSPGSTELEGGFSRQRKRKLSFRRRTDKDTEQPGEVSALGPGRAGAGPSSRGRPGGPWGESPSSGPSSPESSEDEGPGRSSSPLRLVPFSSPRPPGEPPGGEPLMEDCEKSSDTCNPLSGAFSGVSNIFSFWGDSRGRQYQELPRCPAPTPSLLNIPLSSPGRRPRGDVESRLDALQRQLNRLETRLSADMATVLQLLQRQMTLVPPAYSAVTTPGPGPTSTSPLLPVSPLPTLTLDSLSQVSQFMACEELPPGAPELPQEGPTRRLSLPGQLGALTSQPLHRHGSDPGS

SMILES	hERG current change (%, negative = inhibition) at 1uM [%]
CCOC(=O)c1c(NC(=O)C(NCCN(C)C)c2ccccc2)sc2c1CCCC2 (centres unmarked)	-77.2
CCC(C)NC(=S)Nc1ccccc1OC (centres unmarked)	1.64
COc1ccc(C(=O)N2CCN(CCCc3ccccc3)CC2)cc1OC.O=C(O)C(=O)O	-61.8
CN(C)/C=C/C(=O)c1ccccc1F	4.57
COc1ccc(CN(C)CC(=O)Nc2cccc(S(=O)(=O)N(C)c3ccccc3)c2)c(OC)c1	-25
Cc1c(C(=O)N2CCOCC2)[nH]c2ccc(OCc3ccccc3)cc12	-1.19
CCOc1ccc(C(C)=O)cc1COC(=O)C1=COCCO1	-0.905
COc1ccc(N2CCN(CC(O)COc3ccc([N+](=O)[O-])cc3)CC2)cc1.Cl (centres unmarked)	-45.5
O=C(CSc1nc(C(F)(F)F)cc(=O)[nH]1)N1CCCCCC1	5.27
COc1ccc(CNC(=O)C2(CC3CC(c4ccccc4)=NO3)CCN(C(=O)OC(C)(C)C)CC2)cc1 (centres unmarked)	2.59
Cc1ccc(COC(=O)c2cc(S(=O)(=O)N3CCCCC3)ccc2N2CCOCC2)cc1	-1.22
CCOC(=O)C1(CCCc2ccccc2)CCN(S(C)(=O)=O)CC1	5.98
CCOC(=O)C1(C)NC(c2ccccc2F)C2C(=O)N(c3cccc(C(C)=O)c3)C(=O)C21 (centres unmarked)	15.4
O=C(Cc1ccccc1)N1CCN(S(=O)(=O)c2ccc([N+](=O)[O-])cc2)CC1	-24.6
Cc1cccn2c(=O)c3cc(C(N)=S)c(=N)n(CCCOC(C)C)c3nc12	-77.8
O=C1c2[nH]nc(-c3ccccc3O)c2C(c2ccc(F)cc2)N1Cc1ccco1 (centres unmarked)	13.1
Cc1ccc(C(=O)N/C(=C\c2ccc(-c3ccccc3[N+](=O)[O-])o2)C(=O)NCCN(C)C)cc1	-29.7
CCCCN(C)C(=O)C1CCN(CCCc2ccccc2)CC1.O=C(O)C(=O)O	-73.6
Cc1cccc(NC(=O)c2c(F)c(F)c(F)c(F)c2F)c1	-0.482
COc1ccc(CCNC(C)CCc2ccc(OC)cc2)cc1 (centres unmarked)	-2.61
O=C1CCN(CCc2ccccc2)CCN1[C@H](CO)c1ccccc1	-7.26
CCC(C)(C)NC(=O)C(c1ccc(OC)cc1)N(Cc1ccco1)C(=O)CCC(=O)Nc1cc(C)on1 (centres unmarked)	4.86

SMILES	hERG current change (%, negative = inhibition) at 1uM [%]
Cc1c(CCC(=O)N2CCC[C@H]2C(=O)O)c(=O)oc2c(C)c3oc4c(c3cc12)CCCC4	21.1
Cc1ccc(S(=O)(=O)N2CCN(Cc3ccccc3)CC2)cc1	10
COc1ccc(-n2c(SCC(=O)Nc3ccccc3)nnc2-c2ccoc2C)cc1	11.7
O=C(O)CCN1C(=O)c2ccccc2C1=O	19.2
Cc1csc(N2CCCC2c2nc3cc(C(F)(F)F)ccc3n2CCOCCO)n1 (centres unmarked)	-62.8
CC(=O)NCCC(=O)Nc1sc2c(c1-c1nc3ccccc3[nH]1)CCCC2	7.25
CN(CC1CCN(CCc2cccc(C(F)(F)F)c2)CC1)C(=O)c1ccccc1	-56.1
CCOC(=O)c1sc2nc(C)nc(NCc3ccc(F)cc3)c2c1C	17.8
C/C(=N/OCO/N=C(\C)c1ccc(F)cc1F)c1ccc(F)cc1F	21.9
Cc1ccc(CN2CCN(Cc3cccn3-c3ccccn3)CC2CCO)cc1 (centres unmarked)	-82.4
CCN(CC)c1ccc(NC(=O)CN2CCN(CC(=O)Nc3ccccc3F)CC2)cc1	-13
CC1CCCCC1NC(=O)CN1CCC(NC(=O)c2ccc([N+](=O)[O-])cc2)CC1 (centres unmarked)	12.1
O=C(CSc1nnc(-c2ccc(Br)cc2)n1CCc1ccccc1)NC1CCS(=O)(=O)C1 (centres unmarked)	-60.7
CCCCC(c1nnnn1C1CCCC1)N1CCN(C(=O)c2ccco2)CC1.Cl (centres unmarked)	-13.5
CC1CN(CC(=O)NCc2ccccc2)CC(C)O1 (centres unmarked)	19.2
O=C(NCCS(=O)(=O)N1CCN(c2ccccc2F)CC1)C1CC(=O)N(c2ccc(F)cc2)C1 (centres unmarked)	5.78
O=C(COc1ccc(S(=O)(=O)N2CCOCC2)cc1)N1CCCCCC1	25.1
CSc1oc(-c2cccs2)nc1S(=O)(=O)c1ccccc1	4.25
COc1ccc(COC(=O)C2=C(C)NC(=O)NC2c2ccc(OC)c(OC)c2)cc1 (centres unmarked)	12.4
Br.CCOC(=O)c1c(CSC(=N)N)n(-c2ccc(C)cc2)c2cc(Br)c(OC(C)=O)cc12	-36.7
Cc1ccc(C(=O)NCCN2C3=NC[C@@H](Cc4ccccc4)N3C[C@H]2Cc2ccc(O)cc2)cc1Br	-4.33
CCn1c(SCC(=O)c2ccc3c(c2)OCCO3)nnc1C(C)C	7.74
